Assay [1] is described as follows: qHTS assay to identify aromatase inhibitors - cell viability counter screen (AID 743084).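 Further: cells stimulated with testosterone during compound exposure; nearly all actives have a fitted effect of over 55% in size.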 Further: potency means the concentration at half of the fitted maximal effect. A general note: qHTS replaces the single test concentration by a dilution series.
Assay [2] concerns the target Aryl hydrocarbon receptor (Homo sapiens) (UniProt P35869). The assay can be described thus: qHTS assay to identify small molecule that activate the aryl hydrocarbon receptor (AhR) signaling pathway (AID 743085). Further: nearly all actives have a fitted effect of over 15% in size. Further: potency means the concentration at half of the fitted maximal effect.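 On activation: HG2L7.5c1 human HepG2 liver cells with stably integrated DRE-driven firefly reporter; series mostly up to about 70 µM.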 A digest of the protocol: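 Reporter assay in engineered HepG2 line HG2L7.5c1, whose plasmid carries twenty dioxin responsive elements upstream of firefly luciferase. Treatment lasted 24 h at 37C; ONE-Glo luminescence gauged induction.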

Assay [3] can be described thus: qHTS assay to identify small molecule that activate the aryl hydrocarbon receptor (AhR) signaling pathway - cell viability counter screen (AID 743086). Further: series mostly up to about 70 µM; nearly all actives have a fitted effect of over 45% in size. In outline: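 Cytotoxicity counter screen: CellTiter-Fluor signal (30 min, 37 C) in 4000 HepG2 cells/well carrying the DRE-luciferase reporter, following 24 h compound exposure at 37 C.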
Assay [4] has as its target Peroxisome proliferator-activated receptor gamma (Homo sapiens) (UniProt P37231). The assay can be described thus: qHTS assay to identify small molecule agonists of the peroxisome proliferator-activated receptor gamma (PPARg) signaling pathway (AID 743094; active means well fitted activation curve with a large enough effect in the signal ratio in the repeat runs, not every such curve was filed as active; the % refers to the signal ratio). A digest of the protocol:
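Agonism was assessed in a beta-lactamase reporter system, HEK293H cells with a stably integrated UAS-bla construct under PPARg control; the 17 h treatment at 37C preceded a 1 h room-temperature FRET substrate read.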

The nature of assay [5]: qHTS assay to identify small molecule antagonists of the peroxisome proliferator-activated receptor gamma (PPARg) signaling pathway - cell viability counter screen (AID 743194). Further: nearly all actives have a fitted effect of over 55% in size. In outline: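 Viability was measured as CellTiter-Glo luminescence in GeneBLAzer PPARg UAS-bla HEK293H cells. These cells had been exposed 17 h at 37 C to compounds together with rosiglitazone at 50 nM final, with the beta-lactamase readout taken in the same wells.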

Assay [6] is described as follows: qHTS assay for small molecule agonists of the antioxidant response element (ARE) signaling pathway (AID 743202; active means well fitted activation curve with a large enough effect in the signal ratio in the repeat runs, not every such curve was filed as active; the % refers to the signal ratio; further: potency means the concentration at half of the fitted maximal effect). A digest of the protocol: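 After 16 hours of compound treatment at 37 C, HepG2 cells with a stably integrated ARE-driven beta-lactamase reporter were loaded 2 hours at room temperature with LiveBLAzer B/G FRET substrate and fluorescence intensity measured.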

Assay [7] can be described thus: qHTS assay for small molecule agonists of the antioxidant response element (ARE) signaling pathway - cell viability counter screen (AID 743203; calls by dose curve; further: nearly all actives have a fitted effect of over 55% in size). In outline:
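ATP content via CellTiter-Glo luminescence served as the viability measure. Cells: ARE-bla HepG2, 2,000 per well. Exposure: 16 hrs, 37C/5% CO2.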

The nature of assay [8]: qHTS assay for small molecule activators of the heat shock response signaling pathway (AID 743210; active means well fitted activation curve with a large enough effect in the signal ratio in the repeat runs, with a control signal flat, not every such curve was filed as active; the % refers to the signal ratio; further: series mostly up to about 63 µM). In outline: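 Compound exposure lasted 5 h at 37 C in HeLa cells carrying a heat-shock-element-driven beta-lactamase reporter. Read-out: fluorescence intensity after 2.5 h room-temperature loading with LiveBLAzer B/G FRET substrate.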
Assay [9] in a line: qHTS assay for small molecule activators of the heat shock response signaling pathway - cell viability counter screen (AID 743209). Further: nearly all actives have a fitted effect of over 50% in size. In outline:
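Compounds dissolved in DMSO were added to overnight-plated HSE-bla HeLa cells and left 5 h at 37 C. Cell viability was quantified by luminescence using CellTiter-Glo.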

In assay [10] the target is Peroxisome proliferator-activated receptor gamma (Homo sapiens) (UniProt P37231). The assay can be described thus: qHTS assay to identify small molecule antagonists of the peroxisome proliferator-activated receptor gamma (PPARg) signaling pathway (AID 743191; calls by dose curve; further: series mostly up to about 63 µM; nearly all actives have a fitted effect of over 30% in size). A digest of the protocol:
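Beta-lactamase reporter under UAS control in HEK293H PPARg-bla cells; compound treatment 17 h at 37C. Read-out: fluorescence intensity after 1 h room-temperature incubation with LiveBLAzer B/G FRET substrate.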

Where “and” joins values, the source holds several entries; their conditions need not be identical. Identical values can stand only once. Inconclusive results are not listed. A structure can be active in one record and inactive in another. Calls of active or inactive are those of the source. Unless noted, the call rests on the fitted dose curve; in most records, active means well fitted curve in the direction sought with a large enough effect in the repeat runs; inconclusive means weak or mixed curves; inactive means no such curve, though single readings can be large; an effect the other way counts as inactive or inconclusive.

Sequence of Peroxisome proliferator-activated receptor gamma (Homo sapiens) (P37231 whole entry, looked up): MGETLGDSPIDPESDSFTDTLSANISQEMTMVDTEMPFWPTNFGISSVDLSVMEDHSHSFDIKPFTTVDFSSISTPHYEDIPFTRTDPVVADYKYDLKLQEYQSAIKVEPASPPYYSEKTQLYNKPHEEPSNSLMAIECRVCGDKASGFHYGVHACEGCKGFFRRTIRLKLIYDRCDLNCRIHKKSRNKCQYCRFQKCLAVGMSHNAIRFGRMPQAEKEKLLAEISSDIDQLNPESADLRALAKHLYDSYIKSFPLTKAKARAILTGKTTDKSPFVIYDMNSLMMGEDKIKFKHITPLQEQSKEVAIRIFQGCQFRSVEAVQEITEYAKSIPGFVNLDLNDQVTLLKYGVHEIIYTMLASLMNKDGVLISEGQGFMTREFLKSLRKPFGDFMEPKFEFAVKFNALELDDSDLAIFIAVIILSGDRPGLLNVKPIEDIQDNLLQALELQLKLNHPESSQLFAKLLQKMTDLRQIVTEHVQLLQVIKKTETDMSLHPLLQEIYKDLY
Sequence of Aryl hydrocarbon receptor (Homo sapiens) (P35869 whole entry, looked up): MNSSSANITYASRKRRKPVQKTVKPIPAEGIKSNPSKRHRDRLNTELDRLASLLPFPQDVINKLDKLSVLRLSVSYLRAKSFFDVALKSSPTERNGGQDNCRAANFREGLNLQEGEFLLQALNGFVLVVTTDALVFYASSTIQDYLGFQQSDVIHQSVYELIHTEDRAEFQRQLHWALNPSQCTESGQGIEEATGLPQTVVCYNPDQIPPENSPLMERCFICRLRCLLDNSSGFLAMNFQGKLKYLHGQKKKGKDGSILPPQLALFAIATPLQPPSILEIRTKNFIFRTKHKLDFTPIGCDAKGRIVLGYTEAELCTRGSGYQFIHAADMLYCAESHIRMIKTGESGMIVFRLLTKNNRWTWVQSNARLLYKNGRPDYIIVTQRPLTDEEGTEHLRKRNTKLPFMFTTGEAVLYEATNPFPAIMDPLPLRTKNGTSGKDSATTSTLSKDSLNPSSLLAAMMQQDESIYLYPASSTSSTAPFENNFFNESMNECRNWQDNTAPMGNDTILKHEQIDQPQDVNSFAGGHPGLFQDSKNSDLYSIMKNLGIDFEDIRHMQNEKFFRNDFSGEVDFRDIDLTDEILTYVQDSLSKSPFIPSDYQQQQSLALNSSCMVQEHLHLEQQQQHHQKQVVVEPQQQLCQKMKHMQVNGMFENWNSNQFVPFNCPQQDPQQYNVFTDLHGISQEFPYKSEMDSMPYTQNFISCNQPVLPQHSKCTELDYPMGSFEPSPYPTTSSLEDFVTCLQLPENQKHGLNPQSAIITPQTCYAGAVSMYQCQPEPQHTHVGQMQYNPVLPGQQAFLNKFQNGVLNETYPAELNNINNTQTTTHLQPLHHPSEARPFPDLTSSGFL

`Cc1cc(O)ccc1Cl`: the Potency result in assay [1], in assay [2], in assay [6], in assay [7] and in assay [8] was “inactive” throughout. Besides, the outcome in [3], in assay [4] and in [5] was inactive.

Regarding `O=C(O)CCCc1ccc(N(CCCl)CCCl)cc1`, the Potency entry in [1] was “inactive and 30.6 µM (active)”. For the same compound, the Potency result in [2], in assay [6], in assay [7], in [9] and in [8] was “inactive” in each case. For the same compound, the compound was called inactive in assay [3], in assay [4] and in assay [5].

`O=C(O)COc1ccccc1`: the Potency result in assay [1], in assay [2], in assay [6], in [7] and in assay [8] was “inactive” in each case. Besides, the result in assay [3], in [4] and in assay [5] was inactive.

Consider `COS(=O)(=O)OC`, for which the Potency result in assay [1], in assay [2], in assay [6], in assay [7], in assay [9] and in assay [8] was “inactive” throughout. In addition, the call in assay [3], in assay [4] and in [5] was inactive.

In the case of `N#CN=C(N)N`, the Potency entry in assay [1], in [2], in assay [6], in [7] and in [8] was “inactive” each time. Further, the compound was called inactive in assay [3], in assay [4] and in assay [5].

Regarding `C=C(C)C(=O)OCC(CC)CCCC` (stereo not drawn), the Potency entry in assay [1], in assay [2], in assay [6], in [7], in [9] and in assay [8] was “inactive” throughout. Further, the compound was called inactive in assay [3], in assay [4] and in assay [5].

As for `CNC(=O)O/N=C/C(C)(C)S(C)(=O)=O`, the Potency result in assay [1], in [2], in assay [6], in assay [7] and in assay [8] was “inactive” throughout. The compound was classed as inactive in [3], in assay [4] and in assay [5].

Take `Cc1cccc(N)c1C`: the Potency result in assay [1], in assay [6], in [7] and in assay [8] was “inactive” in each case. Moreover, the Potency entry in assay [2] was “inactive and 48.6 µM (active)”. Moreover, the outcome in [3], in assay [4] and in assay [5] was inactive.

As for `ClC(Cl)c1ccccc1`, the Potency entry in assay [1], in assay [2], in assay [6], in [7] and in assay [8] was “inactive” in each case. Further, the call in assay [3], in assay [4] and in assay [5] was inactive.

Regarding `C=CC(=O)OCCCCCC(C)C`, the Potency entry in assay [1], in [2], in assay [6], in assay [7], in assay [9] and in assay [8] was “inactive” each time. The outcome in [3], in assay [4] and in [5] was inactive.

On to `Oc1c(Br)cc(Br)cc1Br`, for which the Potency entry in assay [1], in assay [2], in assay [7] and in [8] was “inactive” each time. Also, the compound was classed as inactive in [3], in [4] and in [5]. In addition, the Potency in assay [6] was 15.4 µM (active).

As to `ClCCOCCCl`, the Potency entry in [1], in [2], in [6], in assay [7], in assay [9] and in [8] was “inactive” in each case. The outcome in assay [3], in assay [4] and in [5] was inactive.

Regarding `C[C@]12CC[C@H](O)CC1=CC[C@@H]1[C@@H]2CC[C@]2(C)C(=O)CC[C@@H]12`, the Potency entry in [1], in assay [2], in [7], in assay [9] and in assay [8] was “inactive” throughout. The result in assay [3], in assay [4] and in [5] was inactive.

`CC(=O)/C=C/c1ccccc1`: the Potency result in assay [1], in assay [2], in [6], in [7] and in assay [8] was “inactive” in each case. Further, the result in [3], in [4] and in assay [5] was inactive.

On to `COP(=S)(OC)Oc1ccc(SC)c(C)c1`, for which the Potency entry in assay [1], in assay [6], in assay [7] and in assay [8] was “inactive” in each case. Moreover, in assay [2], the Potency is 26.6 µM (active) and 30.3 µM (active) and 24.3 µM (active). Moreover, the compound was called inactive in assay [3], in assay [4] and in assay [5].

For the compound `COc1nc(NC(C)C)nc(NC(C)C)n1`, the Potency entry in [1], in [2], in assay [6], in assay [7], in assay [9] and in [8] was “inactive” in each case. The call in [3], in assay [4] and in [5] was inactive.

On to `O=C/C=C/c1ccccc1`, for which the Potency result in assay [1], in [2], in assay [6], in [7] and in assay [8] was “inactive” each time. Further, the outcome in assay [3], in [4] and in assay [5] was inactive.

`CCCCC(CC)C(=O)Cl` (stereo not drawn): the Potency entry in [1], in assay [2], in assay [6], in assay [7] and in assay [8] was “inactive” each time. For the same compound, the result in [3], in assay [4] and in assay [5] was inactive.

Consider `CN(C)CCC#N`, for which the Potency result in [1], in assay [10], in assay [6], in [7], in assay [9] and in assay [8] was “inactive” throughout. Moreover, the call in [3], in [4] and in assay [5] was inactive.

Regarding `CN1C(=O)CCS(=O)(=O)C1c1ccc(Cl)cc1` (stereo not drawn), the Potency result in assay [1], in assay [2], in assay [6], in assay [7] and in assay [8] was “inactive” throughout. Also, the compound was called inactive in assay [3] and in assay [5].

For the compound `CNC(=O)O/N=C/C(C)(C)S(C)=O` (stereo not drawn), the Potency result in assay [1], in [10], in [6], in assay [7], in [9] and in [8] was “inactive” in each case. In addition, the call in assay [3], in [4] and in assay [5] was inactive.

Take `O=[N+]([O-])c1ccc(Cl)cc1`: the Potency entry in assay [1], in assay [2], in assay [6], in [7], in [9] and in [8] was “inactive” throughout. The result in assay [3] and in assay [5] was inactive.

In the case of `[N-]=[N+]=CC(=O)OC[C@H](N)C(=O)O`, the result in assay [3] and in [5] was inactive. For the same compound, the Potency result in [6], in assay [7] and in [9] was “inactive” each time.

The values are drawn from PubChem BioAssay (Tox21).
